Hit rate of the full screen: of about 220,000 compounds, about 2,000 (0.91%) were called active. About 2% were inconclusive and are not listed. Cut-off read from the data, not from the text of the source: inconclusive = inhibition above about 80% without an active follow-up result; inactive = below that; test concentration not stated here. These entries were drawn from the full list. Entries with a potency or affinity are not part of this list.
Test: M. tuberculosis H37Rv growth inhibitors, H37Rv strain (AID 1626);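 note: bacteria incubated seven days before Alamar blue readout; 0% = bacteria only wells and 100% = bacteria with antibiotic wells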
Settings: stronger effect = higher value, concentration not given here

Compound	inhibition
CCCCNC(=O)c1[nH]c(C)c(C(C)=O)c1C	-1.66% (inactive)
O=C(O)c1ccc(N/N=C/c2cc3ccccc3nc2Cl)cc1	7.73% (inactive)
Cc1ccc(C(NC(=O)/C=C\c2ccc3c(c2)OCO3)C(=O)Nc2ccc3c(c2)OCO3)cc1 (stereo not given)	61.7% (inactive)
CC(=O)NCC(=O)N(C)C(C(=O)Nc1ccc2c(c1)OCCO2)c1ccc(C)cc1 (stereo not given)	2.18% (inactive)
Cc1c(Cl)ccc2c(C(N)=O)cc(-c3ccccn3)nc12	3.8% (inactive)
CC(C)n1nc(C(=O)Oc2ccc(Cl)cc2)c2ccccc2c1=O	9.19% (inactive)
CN1CCN(Cc2nnc3n2-c2ccc(Cl)cc2C(c2ccccc2)=NC3)CC1	-4.71% (inactive)
Clc1ccc2c(c1)C(c1ccccc1Cl)=NCc1nnc(Br)n1-2	-0.77% (inactive)
O=C(CN1C(=O)NC2(CCCCC2)C1=O)NC1CCCc2ccccc21 (stereo not given)	-2.8% (inactive)
CN(CC(=O)N1CCN(c2ccc(F)cc2)CC1)S(=O)(=O)c1ccc(F)cc1	-7.27% (inactive)
CC(=O)Nc1ccc(NC(=O)Cn2cc3c(n2)CCCC3)cc1	-8.53% (inactive)
CC(=O)c1cccc(NC(=O)Cn2cc3c(n2)CCCC3)c1	-1.86% (inactive)
CCOc1ccc(NC(=O)Nc2cccnc2)cc1	16.1% (inactive)
NC(=O)CSc1ncnc2c1oc1ccccc12	7.24% (inactive)
O=C(O)CSc1ncnc2c1oc1ccccc12	-5.38% (inactive)
COc1ccc(Cc2nnc(NC(=O)c3cccc([N+](=O)[O-])c3)s2)cc1	1.81% (inactive)
CCCCNC(=O)c1ccc(Cn2c(=S)[nH]c3c([nH]c4ccc(OC)cc43)c2=O)cc1	-1.23% (inactive)
N#Cc1ccc(COC(=O)c2ccc3c(=O)[nH]c(CN4CCOCC4)nc3c2)cc1	-4.45% (inactive)
O=c1[nH]c(CN2CCOCC2)nc2ccccc12	-6.66% (inactive)
O=C(c1ccc2c(c1)OCO2)C1CCCN(C(=O)c2cnn(Cc3ccccc3)c2)C1 (stereo not given)	5.07% (inactive)
Cc1c(NC(=O)c2cc3c(s2)-c2ccccc2OC3)cccc1[N+](=O)[O-]	1.27% (inactive)
Cc1ccccc1NC(=O)c1ccc(-c2ccc(Cl)cc2Cl)o1	66.1% (inactive)
O=C(O)c1cc2c(s1)-c1ccccc1OC2	-9.86% (inactive)
CS(=O)(=O)N1CCN(c2ccccc2NC(=O)c2ccc(-c3ccc(Cl)cc3Cl)o2)CC1	-2.89% (inactive)

Compound	inhibition
Cc1cccc(-c2c3c(=O)n(C)c(=O)n(C)c3cn2CCO)c1	0.58% (inactive)
CCOC(=O)/C(C#N)=C1/C=C(C)NC(c2ccccc2O)=N1	-1.53% (inactive)
C=CCNC(=O)COC(=O)CCC(=O)c1cccs1	-6.43% (inactive)
CCC1=C(OC(=O)N(CC)CC)N2C(=O)OC(=NCc3ccccc3)[C@]2(C)[C@H]2C1=CC[C@H]1C(=O)N(CC(=O)OC)C(=O)[C@H]12	6.67% (inactive)
COc1ccccc1-c1nc(C#N)c(N2CCN(c3ccccc3)CC2)o1	0.35% (inactive)
O=C(NCCN1CCN(c2cccc(Cl)c2)CC1)c1ccc(CSc2nc3ccncc3[nH]2)cc1	12.1% (inactive)
COc1ccc(Cl)cc1N(CC(=O)N/N=C/c1ccc(OC(C)C)cc1)S(=O)(=O)c1ccc(C)c([N+](=O)[O-])c1	2.6% (inactive)
NC(=O)NC(=O)COC(=O)c1sc2ccccc2c1Cl	-8.02% (inactive)
NC(=O)COC(=O)c1sc2ccccc2c1Cl	59.5% (inactive)
CC1CCCC(NC(=O)COC(=O)COc2ccccc2Cl)C1C (stereo not given)	-6.56% (inactive)
CC1CCCC(NC(=O)COC(=O)Cc2ccccc2)C1C (stereo not given)	-10.6% (inactive)
O=C(NCc1ccccc1F)Nc1ccc([N+](=O)[O-])cc1	-8.88% (inactive)
COC(=O)c1c(NC(=O)CC2SC(N)=NC2=O)sc2c1CCC(C)C2 (stereo not given)	10.2% (inactive)
COC(=O)c1c(NC(=O)CC2SC(N)=NC2=O)sc2c1CCCC2 (stereo not given)	0.3% (inactive)
Nc1nc(CN2CCN(c3ccccc3F)CC2)nc(Nc2ccc3c(c2)OCCO3)n1	12.1% (inactive)
CCCOc1ccc(-c2nnn(CC(=O)OCC)n2)cc1	79.1% (inactive)
CC(C)COc1ccc(-c2nnn(CC(=O)N3CCCC3)n2)cc1	2.29% (inactive)
COCCNC(=O)C(c1ccc(C)o1)N(C(=O)Cn1nnc2ccccc21)c1ccccc1 (stereo not given)	4.15% (inactive)
O=C(c1ccc2c(c1)[nH]c(=S)n1c3ccccc3nc21)N1CCN(c2ncccn2)CC1	-5.02% (inactive)
COc1ccc(N2CCN(C(=O)c3ccc4c(c3)[nH]c(=S)n3c5ccccc5nc43)CC2)cc1	-4.09% (inactive)
Cc1csc2nc(CNS(=O)(=O)c3ccc4c(c3)CCCC4)cn12	-3.26% (inactive)
CCc1ccc(NC(=O)C2CC=CCC2C(=O)O)cc1 (stereo not given)	-2.56% (inactive)
CC(C)(C)c1ccc(Oc2ccc(NC(=O)C3CC=CCC3C(=O)O)cc2)cc1 (stereo not given)	3.77% (inactive)
Cc1cnc(C(=O)Nc2ccc(F)cc2)cn1	-5.16% (inactive)

Compound	inhibition
Cc1cnc(C(=O)Nc2ccc(C(C)C)cc2)cn1	13.7% (inactive)
O=S(=O)(NC1CCCCCCC1)c1cccs1	2.84% (inactive)
CC/C=C\[C@H](O)[C@H](O)C1=C(C)C(=O)[C@]2(O1)C(=O)N[C@@](OC)(C(=O)c1ccccc1)C2O (stereo not given in full)	-6.03% (inactive)
CCOC(=O)C(/C(C)=N/NC(=O)C1CC1c1ccccc1)C(C)C (stereo not given)	2.71% (inactive)
CCCCc1nc2sc3c(SCC(=O)NCc4ccco4)ncnc3c2c2c1CCC2	-4.26% (inactive)
CCCCc1nc2sc3c(=O)n(N)cnc3c2c2c1CCC2	-0.89% (inactive)
COCCCNC(=O)c1c(NC(=O)C2COc3ccccc3O2)sc2c1CCCC2 (stereo not given)	-1.45% (inactive)
COc1ccc(OC)c(S(=O)(=O)N2Cc3ccccc3CC2C(=O)O)c1 (stereo not given)	-11.6% (inactive)
CC(=O)Nc1ccc(NC(=O)CCCCCN2C(=O)c3ccccc3C2=O)cc1	1.79% (inactive)
CCN1/C(=C\C=C2\C(=O)N(C)C(=S)N2C)Sc2ccccc21	16% (inactive)
CCN1/C(=C2\SC(=S)N(Cc3ccccc3)C2=O)Sc2ccccc21	5.93% (inactive)
CC(=O)Nc1ccc2c(c1)nc1n2CCN(C(C)c2ccccc2)C1 (stereo not given)	5.76% (inactive)
O=C(c1ccc(F)cc1)N1CCCCC(S(=O)(=O)c2ccccc2)C1=O (stereo not given)	6.14% (inactive)
N#CCSc1nc2ccccc2c(=O)n1CCCC(=O)NCC1CCCO1 (stereo not given)	-1.98% (inactive)
Cc1ccc(C(=O)OCC(=O)c2ccc[nH]2)s1	7.67% (inactive)
O=C(COC(=O)c1ccc[nH]c1=O)c1ccc(Cl)s1	-0.06% (inactive)
O=C1NC(O)(c2ccccc2)Oc2ccccc21 (stereo not given)	-6.9% (inactive)
Cc1[nH][nH]c(=O)c1C(c1ccc(-c2ccc(F)cc2)o1)c1c(C)[nH][nH]c1=O	4.51% (inactive)
Cc1[nH][nH]c(=O)c1C(c1ccc(-c2ccc(Cl)c(Cl)c2)o1)c1c(C)[nH][nH]c1=O	60.8% (inactive)
O=C(CN1CCC(N2CCCCC2)CC1)N1CCOCC1	5.06% (inactive)
CCOC(=O)N1CCN(C(c2ccc(C(C)C)cc2)c2sc3nc(C)nn3c2O)CC1 (stereo not given)	0.52% (inactive)
COc1ccc(Cl)cc1S(=O)(=O)NCc1cccnc1	-12% (inactive)
O=S(=O)(Nc1ccc(-c2nnc(SCc3ccc(Cl)cc3)o2)cc1)c1ccccc1	5.83% (inactive)
O=c1cc(CSc2nnc(COc3ccccc3)n2-c2ccccc2)c2ccccc2[nH]1	3.7% (inactive)

Compound	inhibition
Cc1cccc(OCc2nnc(SCc3cc(=O)[nH]c4ccccc34)n2-c2ccccc2)c1	4.6% (inactive)
COCCNC(=O)c1cc(-c2ccc(OC)c(OC)c2)on1	6.55% (inactive)
COc1ccc(-c2cc(C(=O)Nc3cc(OC)c(OC)c(OC)c3)no2)cc1OC	-1.57% (inactive)
CCOC(=O)c1ccc(NC(=O)CSc2nc3c(c(=O)n2CC)SC(C)C3)cc1 (stereo not given)	7.17% (inactive)
CCCSc1cc(NCCOC(=O)CCC)c([N+](=O)[O-])c2nonc12	56.8% (inactive)
CCCSc1cc(NCCOC(C)=O)c([N+](=O)[O-])c2nonc12	2.64% (inactive)
CC(=O)OCCNc1cc(SC(C)C)c2nonc2c1[N+](=O)[O-]	1.55% (inactive)
CC(C)CCSc1cc(NCCO)c([N+](=O)[O-])c2nonc12	-2.23% (inactive)
COC(=O)c1cc2ccsc2n1CC(=O)Nc1cc(C)cc(C)c1	-0.8% (inactive)
CC(C)Nc1cc(C(C)(C)C)nc2c(-c3ccccc3)cnn12	-1.54% (inactive)
Cc1cc(NCCCN2CCOCC2)n2ncc(-c3ccc(Cl)cc3)c2n1	4.89% (inactive)
Cc1cc(NCCOCCO)n2ncc(-c3ccc(Cl)cc3)c2n1	8.65% (inactive)
CC(C)(C)c1cc(C(F)(F)F)n2ncc(-c3ccccc3)c2n1	3.89% (inactive)
CCCc1cc(=O)oc2c(C)c(OCC(=O)c3ccc(N4CCCC4)cc3)ccc12	15.8% (inactive)
COCCNC(=O)c1onc(CSc2ccc(C(C)C)cc2)c1C(=O)O	-18.6% (inactive)
O=C1C2C3CCC(C3)C2C(=O)N1c1ccc(OS(=O)(=O)c2ccccc2)cc1 (stereo not given)	-1.92% (inactive)
CCOC(=O)c1nn(-c2ccc(Cl)cc2)c2nc(CC)c(C#N)c(=O)n12	1.58% (inactive)
COCC(=O)OC/C(O)=C(\C#N)c1nc2ccccc2[nH]1	43.4% (inactive)
Cc1cc(Br)ccc1SCC(=O)OC/C(O)=C(\C#N)c1nc2ccccc2[nH]1	77.9% (inactive)
CC(C)C(=O)OC/C(O)=C(\C#N)c1nc2ccccc2[nH]1	-0.61% (inactive)
Cc1cc(C)cc(OCC(=O)OC/C(O)=C(\C#N)c2nc3ccccc3[nH]2)c1	13% (inactive)
Cc1cccc(C)c1OCC(=O)OC/C(O)=C(\C#N)c1nc2ccccc2[nH]1	3.83% (inactive)
N#C/C(=C(/O)COC(=O)CSc1ccc(Cl)cc1)c1nc2ccccc2[nH]1	76.2% (inactive)

Reference: PubChem BioAssay AID1626 (SRMLSC, 2009)
